Here are results for three compounds from the supplement of paper PMC12340860.

SMILES strings stand for the structures. ± gives the standard deviation of the averaged measurements.

The subject of the experiment is Caenorhabditis elegans infected with Nematocida parisii. Kind of experiment: progeny production of N. parisii-infected C. elegans relative to uninfected control; higher = stronger inhibition of microsporidia infection (rescue of reproduction). Conditions: 60 µM; incubation time 5 days; spore dose (spores/uL): 18000. How it is done:
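C. elegans N2 L1 larvae (100 per well, 96-well plate, K-medium with 5x E. coli OP50, 1% DMSO) were infected with Nematocida parisii spores (18,000 spores/uL) that had been pre-incubated for 1 h with each BU-CMD library compound at 60 uM. Plates were incubated 5 days at 21 C with shaking. Progeny were stained with rose bengal, scanned on a flatbed scanner and counted with WorMachine. Progeny number is expressed as % of uninfected DMSO controls on the same plate; three biological replicates per compound; hits were compounds with at least 60% progeny production.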
Compound `COC(=O)[C@@H]1[C@@H](c2ccccc2)[C@]2(c3ccc(OC)cc3)Oc3cc(OC)cc(OC)c3[C@@]23N=C(C)N[C@@]13O` had a progeny production of 14.3 ± 4%.

In turn, `COC(=O)[C@@H]1[C@@H](c2ccccc2)[C@]2(c3ccc(OC)cc3)Oc3cc(OC)cc(OC)c3[C@@]23N=C(C2CC2)N[C@@]13O` displayed a progeny production of 8.05 ± 3.6%.

For the compound `CONC(=O)[C@H]1[C@@H](O)[C@@]2(O)c3c(OC)cc(OC)cc3O[C@@]2(c2ccc(OC)cc2)[C@@H]1c1ccccc1`, the progeny production worked out at 13.2 ± 4.2%.
